Most compounds without a hit are left out; they make up all but 4.8% or so of the library.
hgDAF12 agonist: hgDAF-12 agonism, primary luciferase screen; activation, % at 6.8 µM; AID 687014; HEK293 GAL4-hgDAF12 UAS-luciferase reporter, agonist luminescence; normalized to butyrate control; actives 1.8% (n = 370,000);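 active = activation above a cutoff set at the mean of all screened compounds plus 3 SD, cut at about 10% in these data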
ssDAF-12 act: S. stercoralis DAF-12 activation, primary screen; AID 652126; HEK293 ssDAF-12/GRIP1 lit1-tk-luc reporter, luminescence; % of 3 µM dafachronic acid response; activation, % at 6.8 µM; actives 1% (n = 370,000);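 active = activation above the mean over all tested compounds plus 3 SD, cut at about 0.9% in these data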
DAX1 inh-1: inhibits human nuclear receptor DAX1; P51843; HEK293 Gal4-DAX1 luciferase reporter, luminescence; inhibition, % at 6.75 µM; actives 0.99% (n = 340,000); AID 504766;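 active = inhibition above the mean over all tested compounds plus 3 SD, cut at about 4.2% in these data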;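 also: inhibition shows as a rise in luminescence from relieved DAX1 repression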
Target sequence (P51843 207-470 limits assumed): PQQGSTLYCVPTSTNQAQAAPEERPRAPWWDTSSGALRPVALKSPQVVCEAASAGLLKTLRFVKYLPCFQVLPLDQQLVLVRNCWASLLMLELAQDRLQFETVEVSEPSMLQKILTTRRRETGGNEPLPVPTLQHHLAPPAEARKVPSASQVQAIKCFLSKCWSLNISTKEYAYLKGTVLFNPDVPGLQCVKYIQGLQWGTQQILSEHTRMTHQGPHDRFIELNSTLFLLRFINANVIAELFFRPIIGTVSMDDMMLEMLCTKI
SMARCA2 act: SMARCA2 function activation, primary screen. MG213 cells, MMTV-luciferase reporter, dexamethasone, overnight. activation, % at 9.1 µM. actives 1% (n = 370,000); in the data active = activation above about 7.8%
DAX1 inh-2: DAX1 (NR0B1) inhibition, primary screen. HEK293T StAR-luciferase reporter, SF-1/DAX-1 repression relief. inhibition, % at 6.8 µM. actives 1.1% (n = 370,000). AID 652010;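 active = inhibition above the mean over all tested compounds plus 3 SD, cut at about 3.6% in these data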;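 also: higher inhibition means more luminescence from relief of DAX-1 repression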
hcDAF-12 act: activators of H. contortus DAF-12 nuclear receptor; HEK293 hcDAF-12 lit1-tk-luc reporter, luminescence; 0% DMSO, 100% Δ7-dafachronic acid; activation, % at 6.8 µM; actives 1.4% (n = 370,000); AID 652067;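 active = activation above the mean of all tested compounds plus 3 SD, cut at about 5.5% in these data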
SMARCA2 conf: SMARCA2 activation, confirmation screen. shares compounds with SMARCA2 act. actives 30% (n = 3,500). MG213 cells, MMTV-luciferase with dexamethasone, luminescence, overnight; MG213 cells expressing E1A, Rb sequestered; DMSO wells 0%, reference activator 100%. activation, % at 9.1 µM;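 active = activation above its plate's cutoff, the mean activation of tested wells plus 3 SD, cut at about 7.9% in these data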
VP16 Luc act: GAL4-VP16 reporter activation counter-screen. HEK293 GAL4-VP16 pG5luc reporter, luciferase luminescence; scaled: DMSO wells 0%, SAHA wells 100%. shares compounds with SMARCA2 act. activation, % at 9.1 µM. actives 41% (n = 3,500). AID 686939;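 active = activation above the solvent-only control well mean plus 3 SD, averaged across control plates, cut at about 5.2% in these data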
Numbers stand for hits; i = inactive; nt = no result shown.

SMILES | hgDAF12 agonist | ssDAF-12 act | DAX1 inh-1 | SMARCA2 act | DAX1 inh-2 | hcDAF-12 act | SMARCA2 conf | VP16 Luc act
CCCN(Cc1cc2ccc(C)cc2[nH]c1=O)S(=O)(=O)c1ccccc1 | i | i | i | i | i | i | nt | nt
O=C(CN1CCN(CC(=O)Nc2ccccc2F)CC1)Nc1ccc2c(c1)OCCO2 | i | i | i | i | i | i | nt | nt
CCCCCCCCC(=O)N1C(C)CCC1C (stereo unspecified) | i | i | i | i | i | i | nt | nt
Cc1cccc2sc(NC(=O)c3ccc(OCC4CCCO4)cc3)nc12 (stereo unspecified) | 13 | i | i | 12 | i | i | i | i
CN(C)C(=S)NC(=S)Nc1ccc2ccccc2c1 | 17 | 1.3 | i | 17 | i | 12 | i | 34
CC(Sc1nnc(COc2ccc(Cl)cc2)n1Cc1ccco1)C(=O)N1CCNC1=O (stereo unspecified) | i | i | i | i | i | i | nt | nt
O=C(Nc1ccccc1F)c1ccn[nH]1 | i | i | i | i | i | i | nt | nt
CC1=NN(Cc2ccccc2)C(=O)C1 | i | i | i | 10.2 | i | i | i | i
COc1ccc2c(CCNC(=O)c3ccco3)c[nH]c2c1 | i | i | i | 9.6 | i | i | i | i
CN1CCN(NC(=O)Nc2ccc(F)cc2)CC1 | i | i | i | i | i | i | nt | nt
O=C(N/C(=C\c1ccc(Cl)cc1)C(=O)N1CCCCC1)c1ccco1 | i | i | i | i | i | i | nt | nt
CC(=O)NCCc1ccc(C(=O)COC(=O)c2cccs2)cc1 | i | i | i | 8.6 | i | i | 9.8 | i
Cc1occc1C(=O)Nc1ccc(Br)cc1F | 12 | i | i | 10 | i | i | 16 | 10.0
O=C(/C=C/c1ccco1)Nc1ccc(CN2CCOCC2)cc1 | i | i | i | 9.4 | i | i | 9.2 | 11
Cc1[nH]c(C)c(S(=O)(=O)Nc2ccc(F)cc2Cl)c1C(=O)N1CCCC1 | i | i | i | 9.0 | i | i | i | i
Cn1c(NCc2ccc(Cl)cc2)nc2ccccc21 | 12.6 | 1.5 | i | 8.3 | i | i | 8.3 | 11.0
O=C(O)c1ccccc1C(=O)NNc1cccc(Cl)n1 | i | i | i | 8.6 | i | i | i | i
Cc1sc2ncnc(SCC(=O)N3CCOCC3)c2c1C | i | i | i | i | i | i | nt | nt
O=C(Oc1c(CN2CCOCC2)cc(Cl)c2cccnc12)c1ccccc1Cl | i | i | i | 19.4 | i | i | i | i
Cc1ccc(-c2cc3nc(-c4ccccc4)cc(N)n3n2)cc1 | i | i | i | i | i | i | nt | nt
CCOC(=O)c1c(CN(C)C)n(C)c2c(O)c(N=NC(N)=O)c3ccc(Br)cc3c12 | i | i | i | 9.1 | i | i | i | 6.3
O=C(Nc1nnc(-c2ccc(F)cc2)s1)C1CCN(S(=O)(=O)c2ccc(Cl)cc2)CC1 | i | i | i | i | i | i | nt | nt
O=c1[nH]c(N/N=C/c2ccccc2)nc2ccccc12 | i | i | i | i | i | i | nt | nt
COc1ccccc1OCc1nc2ccccc2n1C | i | i | i | 10.2 | i | i | 12.5 | 7.5
CC1(C2CC2)NC(=O)N(CC(=O)N2CCN(c3ccc(F)cc3)CC2)C1=O (stereo unspecified) | i | i | i | i | i | i | nt | nt
SMILES | hgDAF12 agonist | ssDAF-12 act | DAX1 inh-1 | SMARCA2 act | DAX1 inh-2 | hcDAF-12 act | SMARCA2 conf | VP16 Luc act
CCCCN(C)CCCNC(=O)c1cc(=O)[nH]c2ccc(S(=O)(=O)N3CCCCC3C)cc12 (stereo unspecified) | i | i | i | 8.2 | i | i | i | i
COc1ccc2nc3ccccc3[n+]([O-])c2c1 | i | i | i | 8.4 | i | i | i | 6.2
Cc1cc(O)c(C(C)C)cc1N=Cc1ccccc1[N+](=O)[O-] | i | i | i | i | i | i | nt | nt
Cc1ccc(NC(=S)NC(NC(=O)c2ccco2)C(Cl)(Cl)Cl)cc1 (stereo unspecified) | i | i | i | i | i | i | nt | nt
Cc1ccc(-c2cc(NC(=O)Cc3c[nH]c4ccccc34)ccc2N(C)c2cccnc2)cc1 | i | i | nt | i | i | i | nt | nt
CC1CCCN(S(=O)(=O)c2ccc3[nH]c(=O)cc(C(=O)NCCCN4CCCCCC4)c3c2)C1 (stereo unspecified) | i | i | i | i | i | i | nt | nt
COc1ccc(NC(=S)Nc2cccc(Cl)c2)cc1OC | i | i | i | i | i | i | nt | nt
COc1ccccc1Cc1c(-c2ccccc2)nc2ccc(Cl)cn12 | i | 1.5 | nt | 11 | i | i | i | i
CCN(Cc1ccc(O)cc1)CC1CCCN(CCc2cccc(F)c2)C1 (stereo unspecified) | i | i | i | i | i | i | nt | nt
CC(=Cc1ccccc1)C=C1SC(=S)N(CCCC(=O)Nc2ccc(C(=O)O)c(O)c2)C1=O | i | i | nt | i | i | i | nt | nt
Cc1ccccc1NC(=O)c1sc(NC(=O)C2CC2)nc1C | i | i | i | 8.4 | i | i | i | i
Cc1cccc(Nc2nnc(SCC(=O)NC3CCCc4ccccc43)s2)c1C (stereo unspecified) | i | i | i | i | i | i | nt | nt
CCC/C(=N\NC(=O)C1CC1)c1ccccc1 | i | i | nt | 8.1 | i | i | i | i
O=S(=O)(CCc1nc2ccccc2[nH]1)c1ccc(Br)cc1 | i | i | i | i | i | i | nt | nt
O=C(/C=C/c1ccc(Cl)cc1)N1CCN(c2ccccn2)CC1 | i | i | i | i | i | i | nt | nt
O=C(Nc1ccccc1)Nc1nc2ncccn2c1-c1ccc(F)cc1 | i | i | nt | 14 | i | i | i | i
Nc1nc(CN2CCN(Cc3ccccc3)CC2)nc(Nc2ccc3c(c2)OCCO3)n1 | i | i | i | 9.2 | i | i | 26 | i
Cc1ccc(C(=O)NCc2ccc3c(c2)OCO3)cc1Cl | i | i | i | i | i | i | nt | nt
Cc1cccn2c(=O)c(/C=C(\C#N)C(=O)NCc3ccco3)c(N3CCOCC3)nc12 | i | i | nt | 11 | i | i | i | i
C(=NN1CCCCCC1)c1ccccc1 | i | i | i | i | i | i | nt | nt
C=CCN(CC=C)C(=S)NC(=O)c1ccc(-c2ccccc2)cc1 | i | i | i | 8.0 | i | i | i | i
COc1ccc(S(=O)(=O)c2ccccc2)cc1NS(=O)(=O)c1cccc(C(=O)O)c1 | i | i | i | i | i | i | nt | nt
C/C(=C\C(=O)c1cccnc1)Nc1ccc(C(=O)O)cc1 | i | i | i | i | i | i | nt | nt
COC(=O)Nc1ccc2ncn(C)c(=O)c2c1 | i | i | i | 9.9 | i | i | i | i

Screening data deposited in PubChem BioAssay by The Scripps Research Institute Molecular Screening Center.
